This passage reports Inhibition results from ChEMBL document CHEMBL1157539, “Thousands of chemical starting points for antimalarial lead identification” (Nature, 2010).

Common to all, as to format: functional
The subject of test [1] is Plasmodium falciparum. Kind of test: GSK_TCMDC: Inhibition of Plasmodium falciparum 3D7 in whole red blood cells, using parasite LDH activity as an index of growth. Test compounds present at 2uM.
The subject of test [2] is Plasmodium falciparum. Kind of test: GSK_TCMDC: Inhibition of Plasmodium falciparum Dd2 in whole red blood cells, using parasite LDH activity as an index of growth. Test compounds present at 2uM.
The test system of another test is HepG2. The experiment in a line: GSK_TCMDC: Percent inhibition of human HepG2 cell line. Test compounds present at 10uM.

For the compound `CC(=O)N(C)C1CCN(Cc2ccc(-c3cccc(-c4nc5cc(F)ccc5[nH]4)c3)cc2)C1.O=C(O)C(F)(F)F` (stereo not given), the values for the Inhibition with Plasmodium falciparum [1], in the test on Plasmodium falciparum [2] and in the test with HepG2 were 100%, 79% and 28%, respectively.
The matching figures for `O=C(O)c1ccc(-c2c[nH]c3ncc(-c4ccc(Cl)cc4)cc23)cc1`: 97%, 99% and 39%.
On to `CCOC(=O)c1ccc(N=C2SC(=Cc3cc(Br)ccc3O)C(=O)N2C)cc1`, for which the results for the Inhibition in the test with Plasmodium falciparum [1], in the test on Plasmodium falciparum [2] and in the test on HepG2 were 99%, 96% and 0%, respectively.
For `O=C(NOCCOc1ccccc1)c1ccccc1`, the figures for the Inhibition in the test with Plasmodium falciparum [1], in the test with Plasmodium falciparum [2] and in the test with HepG2 were 98%, 0% and 0%, respectively.
Take `O=C(/C=C/c1ccc(Cl)c(Cl)c1)N1CCC(CN2CCC(c3c[nH]c4ccncc34)CC2)CC1`: the figures for the Inhibition with Plasmodium falciparum [1], with Plasmodium falciparum [2] and in the test on HepG2 were 100%, 72% and 44%, respectively.
Turning to `O=C(Nc1ccc(Br)cc1)Nc1ccc(Cn2ncc(N3CCCNCC3)c(Cl)c2=O)cc1.O=C(O)C(F)(F)F`, the values for the Inhibition in the test with Plasmodium falciparum [1], in the test with Plasmodium falciparum [2] and in the test on HepG2 were 87%, 15% and 0%, respectively.
Consider `O=C(N[C@H]1CCN(Cc2ccc(OCCN3CCCC3)c(Cl)c2)C1)c1ccc(Cl)c(Cl)c1.O=C(O)C(F)(F)F`, for which the Inhibition in the test on Plasmodium falciparum [1] stood at 100%; in the test with Plasmodium falciparum [2] it was 46%; in the test on HepG2, 68%.
`CCN(CC)CCN(Cc1ccc(-c2ccc(C(F)(F)F)cc2)cc1)C(=O)Cn1c(CCc2ccc(F)c(F)c2)nc(=O)c2ccccc21.O=C(O)C(O)C(O)C(=O)O`: the results for the Inhibition with Plasmodium falciparum [1], with Plasmodium falciparum [2] and in the test with HepG2 were 99%, 62% and 31%, respectively.
As to `Cl.O=C(Nc1ccc(C(=O)Nc2cccc(C3=NCCN3)c2)cc1)Nc1ccc(C2=NCCN2)cc1`, the Inhibition in the test with Plasmodium falciparum [1] is 96%; in the test with Plasmodium falciparum [2] it was 98%; with HepG2, 0%.
For `COc1cc(NC(=O)/C=C/c2ccccc2Cl)cc(OCCN2CCC(O)(c3ccccc3)CC2)c1.O=C(O)C(=O)O`, the Inhibition in the test with Plasmodium falciparum [1] is listed as 100%; in the test with Plasmodium falciparum [2], 46%; in the test with HepG2, 48%.
